Measured values reported in PubChem BioAssay (Tox21).
Results filed as inconclusive are left out. Values without a mark were called inactive. Active and inactive are the calls of the source. Calls follow the shape of the full dose curve.

What follows are molecules tested against Peroxisome proliferator-activated receptor delta (Homo sapiens) (UniProt Q03181) (assay: qHTS assay to identify small molecule agonists of the peroxisome proliferator-activated receptor delta (PPARd) signaling pathway (AID 743212)). Conditions: HEK293H PPARd-UAS-bla, beta-lactamase FRET ratio, 17 h; series mostly up to 62.6 µM; activation: at the top concentration.
Excerpt: U.S. Tox21 Program National Center for Advancing Translational Sciences [NCATS] NIH Chemical Genomics Center [NCGC] U.S. Environmental Protection Agency [EPA] National Institutes of Environmental Health Sciences [NIEHS] National Toxicology Program [NTP] U.S. Food and Drug Administration [FDA] Tox21 Assay Overview: The peroxisome proliferator-activated receptors (PPARs) are lipid-activated transcription factors of the nuclear receptor superfamily with three distinct subtypes namely PPAR alpha, PPAR delta (PPARd) and PPAR gamma. All these subtypes heterodimerizes with Retinoid X receptor (RXR) and have different physiological functions. […] To identify the compounds that activate PPAR-delta signaling, GeneBLAzer PPAR delta UAS-bla HEK293H cell line (Invitrogen, Carlsbad, CA, USA) containing a beta-lactamase reporter gene under the control of an Upstream Activator Sequence (UAS) was used to screen the Tox21 compound library.
Tox21 Assay Protocol Summary: PPARd-bla cells were dispensed at 3000 cells/6uL/well in 1536-well black wall/clear bottom plates using a Multidrop Combi (Thermo Fisher Scientific, Waltham, MA) dispenser. After the assay plates were incubated at 37 C and 5% CO2 for 5 h, 23 nL of compounds dissolved in DMSO, positive controls or DMSO only was transferred to the assay plate by a Pintool station (Kalypsys, San Diego, CA). The assay plates were incubated at 37C for 17 h. After 1 uL of LiveBLAzerTM B/G FRET substrate was added using a Bioraptr Flying Reagent Dispenser (FRD) workstation (Beckman Coulter, Indianapolis, IN, USA), the plates were incubated at room temperature for 2 h, and fluorescence intensity was measured by an Envision plate reader (PerkinElmer, Shelton, CT).
% is scaled to controls: 0 for no effect and ±100 for the full control effect; potency is read from the fitted curve at half-maximal effect.

Chain of Peroxisome proliferator-activated receptor delta (Homo sapiens) (Q03181 whole entry, looked up): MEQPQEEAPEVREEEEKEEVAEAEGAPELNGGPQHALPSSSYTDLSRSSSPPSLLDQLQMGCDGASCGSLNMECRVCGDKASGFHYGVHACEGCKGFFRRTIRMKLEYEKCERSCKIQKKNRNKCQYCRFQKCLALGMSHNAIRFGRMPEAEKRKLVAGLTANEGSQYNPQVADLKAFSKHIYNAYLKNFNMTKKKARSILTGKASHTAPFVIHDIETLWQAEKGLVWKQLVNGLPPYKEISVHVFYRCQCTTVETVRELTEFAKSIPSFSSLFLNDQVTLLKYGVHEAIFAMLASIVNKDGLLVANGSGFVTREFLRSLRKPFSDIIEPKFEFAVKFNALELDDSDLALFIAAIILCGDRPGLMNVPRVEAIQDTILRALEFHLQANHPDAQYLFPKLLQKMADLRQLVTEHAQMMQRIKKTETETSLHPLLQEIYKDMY

Structure (SMILES)	activation	Potency
COc1ccnc(CS(=O)c2nc3ccc(OC(F)F)cc3[nH]2)c1OC (stereo not given)	0.955%	–
CCOC(=O)NCCOc1ccc(Oc2ccccc2)cc1	-1.13%	–
CCCCC1=NC2(CCCC2)C(=O)N1Cc1ccc(-c2ccccc2-c2nn[nH]n2)cc1	-8.6%	–
CCO[Si](CCCCl)(OCC)OCC	2.94%	–
C1CCCNCCC1	1.79%	–
Nc1ccc(S(=O)(=O)Nc2ccccc2)cc1	-4.17%	–
CCOc1ccc(N)c([N+](=O)[O-])c1	-1.61%	–
C=C(C)C(=O)OCCO	0.647% [at 81.1 µM]	–
CCCCC(CC)COC(=O)CCCCCCCCC(=O)OCC(CC)CCCC (stereo not given)	-3.97%	–
O=C(O)CNCC(=O)O	11.6% [at 5.95 µM]	–
CCCOC(C(=O)OC1CCN(C)CC1)(c1ccccc1)c1ccccc1	2.4%	–
CCN(CC)CCNC(=O)c1cc(Br)c(N)cc1OC	-6.38%	–
NCCCN1CCOCC1	-5.58%	–
CCOC(=O)C(=O)CCc1ccccc1	1.78%	–
CC[N+]1(CC)CCC(=C(c2ccccc2)c2ccccc2)C1C (stereo not given)	3.43%	–
O=C1[C@H]2CCCC[C@H]2C(=O)N1CCCCN1CCN(c2nsc3ccccc23)CC1	-6.9%	–
COc1cccc(N(C)C(=S)Oc2ccc3c(c2)CCCC3)n1	-1.91%	–
CCCCOC(=O)CCCCCCCC(=O)OCCCC	-0.192%	–
Cc1ncc(CO)c(C=O)c1O	-0.74%	–
O=C(O)c1ccccc1Cl	2.46%	–

Structure (SMILES)	activation	Potency
Brc1c2ccccc2c(Br)c2ccccc12	–	1.98 µM (active)
CCCn1cnc2c1c(=O)n(CCCCC(C)=O)c(=O)n2C	-0.251%	–
COCC(C)OC(C)=O (stereo not given)	1.94%	–
CCCCCCCCCCO[C@@H]1O[C@H](CO)[C@@H](O)[C@H](O)[C@H]1O	3.57%	–
CN1CCC(N(Cc2cccs2)c2ccccc2)CC1	-11.1%	–
O=C(O)c1nc(Cl)c(Cl)c(Cl)c1Cl	-0.137%	–
CC(C)(COC(=O)c1ccccc1)COC(=O)c1ccccc1	0.288%	–
CNC(=O)CN(CCN(CCN(CC(=O)[O-])CC(=O)NC)CC(=O)[O-])CC(=O)[O-].O.[Gd+3]	5.86%	–
C#CCN(C)CCCOc1ccc(Cl)cc1Cl	-3.06%	–
CCCCC	-0.357%	–
C/C=C/C(=O)CC	2.05% [at 13.2 µM]	–
CCCCCCCCO[C@@H]1O[C@H](CO)[C@@H](O)[C@H](O)[C@H]1O	-0.163%	–
CN1CCC(=C2c3ccccc3Sc3ccccc32)CC1	-11.1%	–
CCCC(=O)Nc1ccc(O)c(C(C)=O)c1	-1.21%	–
O=C(NCCO[N+](=O)[O-])c1cccnc1	3.96%	–
C/C=C(/C(=C/C)c1ccc(OC(C)=O)cc1)c1ccc(OC(C)=O)cc1	-4.22%	–
CCC(Cl)CCC(Cl)C(Cl)CC(Cl)C(Cl)C(Cl)CCl (stereo not given)	-1.36%	–
CC(C)OC(=O)C(C)N(C(=O)c1ccccc1)c1ccc(F)c(Cl)c1 (stereo not given)	-3.23%	–
C=CCOc1ccccc1OCC(O)CNC(C)C (stereo not given)	3.49%	–
CCCCCCc1ccc(-c2ccc(C#N)cc2)cc1	1.08%	–
